# Publication PMC7862700, “An all-to-all approach to the identification of sequence-specific readers for epigenetic DNA modifications on cytosine”
# Experiments:
# Assay in all cases: DAPPL (digital affinity profiling via proximity ligation, sequencing); 10 mM Tris-HCl pH 7.5, 50 mM NaCl, 1 mM DTT, 4% glycerol, room temperature, 30 min; GST-TFs on glutathione beads, 16-mer random dsDNA library, 0.1% formaldehyde crosslink after washing; high values mean tight binding
# Settings in all cases: protein: recombinant; tags: N-terminal GST; dsDNA, one strand shown
# FLI1 = biological target: T1, FLI1 (Homo sapiens, UniProt Q01543 1-452)
# T1 sequence: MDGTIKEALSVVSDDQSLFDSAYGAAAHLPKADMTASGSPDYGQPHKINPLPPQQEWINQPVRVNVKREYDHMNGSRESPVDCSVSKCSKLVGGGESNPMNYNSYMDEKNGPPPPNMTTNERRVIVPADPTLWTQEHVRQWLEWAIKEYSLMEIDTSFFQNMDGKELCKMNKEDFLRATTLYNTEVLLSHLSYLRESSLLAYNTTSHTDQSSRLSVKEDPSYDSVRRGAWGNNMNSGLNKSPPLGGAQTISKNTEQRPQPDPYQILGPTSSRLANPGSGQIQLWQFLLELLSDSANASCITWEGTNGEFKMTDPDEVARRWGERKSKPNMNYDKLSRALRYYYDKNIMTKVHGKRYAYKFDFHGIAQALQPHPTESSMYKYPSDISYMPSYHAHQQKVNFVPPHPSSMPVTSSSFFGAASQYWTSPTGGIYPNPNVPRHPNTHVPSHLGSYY
# Procedure, shortened: (§1)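 The binding signal reported is, for every hexamer, its read frequency for a factor over its read frequency for the tag-only sample. Reads came from pools of yeast-expressed, GST-fused human transcription factors on glutathione beads, barcoded with DNA and mixed with that sample, which were incubated with 200 nmole of a random double-stranded 16-mer DNA library in Tris/NaCl/DTT/glycerol buffer at room temperature for 30 min. After washing, the pools were crosslinked with 0.1% formaldehyde, proximity-ligated with BsaI/T4 ligase for 1 h at 37 °C, PCR-amplified and sequenced on an Illumina NextSeq500.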
# ELK1 = biological target: T2, ELK1 (Homo sapiens, UniProt P19419 1-428)
# T2 sequence: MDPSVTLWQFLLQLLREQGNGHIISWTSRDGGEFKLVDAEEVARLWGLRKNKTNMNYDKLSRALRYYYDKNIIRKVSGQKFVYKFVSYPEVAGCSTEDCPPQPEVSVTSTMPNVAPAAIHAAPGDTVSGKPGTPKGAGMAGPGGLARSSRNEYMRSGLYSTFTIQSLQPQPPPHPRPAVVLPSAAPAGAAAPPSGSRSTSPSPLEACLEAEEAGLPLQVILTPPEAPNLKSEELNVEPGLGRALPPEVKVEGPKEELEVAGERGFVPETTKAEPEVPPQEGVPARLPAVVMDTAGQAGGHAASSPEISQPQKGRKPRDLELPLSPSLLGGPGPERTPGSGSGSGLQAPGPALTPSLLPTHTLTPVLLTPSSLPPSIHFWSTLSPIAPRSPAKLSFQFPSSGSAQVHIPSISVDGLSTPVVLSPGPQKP
# Procedure, shortened: as §1
# GABPA = biological target: T3, GABPA (Homo sapiens, UniProt Q06546 1-454)
# T3 sequence: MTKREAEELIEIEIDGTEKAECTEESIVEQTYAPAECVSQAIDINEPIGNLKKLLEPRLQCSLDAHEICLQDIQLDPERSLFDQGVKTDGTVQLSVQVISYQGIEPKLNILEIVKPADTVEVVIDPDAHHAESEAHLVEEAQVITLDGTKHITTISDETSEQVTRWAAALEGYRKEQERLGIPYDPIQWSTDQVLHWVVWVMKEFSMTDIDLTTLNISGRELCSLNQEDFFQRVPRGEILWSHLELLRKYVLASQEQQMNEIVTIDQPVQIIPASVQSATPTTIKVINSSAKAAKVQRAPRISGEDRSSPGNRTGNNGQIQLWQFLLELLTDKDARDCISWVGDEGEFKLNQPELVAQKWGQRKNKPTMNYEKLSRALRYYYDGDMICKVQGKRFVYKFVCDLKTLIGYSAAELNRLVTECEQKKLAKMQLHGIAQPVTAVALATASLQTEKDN
# Procedure, shortened: as §1
# ERG = biological target: T4, ERG (Homo sapiens, UniProt P11308 1-479)
# T4 sequence: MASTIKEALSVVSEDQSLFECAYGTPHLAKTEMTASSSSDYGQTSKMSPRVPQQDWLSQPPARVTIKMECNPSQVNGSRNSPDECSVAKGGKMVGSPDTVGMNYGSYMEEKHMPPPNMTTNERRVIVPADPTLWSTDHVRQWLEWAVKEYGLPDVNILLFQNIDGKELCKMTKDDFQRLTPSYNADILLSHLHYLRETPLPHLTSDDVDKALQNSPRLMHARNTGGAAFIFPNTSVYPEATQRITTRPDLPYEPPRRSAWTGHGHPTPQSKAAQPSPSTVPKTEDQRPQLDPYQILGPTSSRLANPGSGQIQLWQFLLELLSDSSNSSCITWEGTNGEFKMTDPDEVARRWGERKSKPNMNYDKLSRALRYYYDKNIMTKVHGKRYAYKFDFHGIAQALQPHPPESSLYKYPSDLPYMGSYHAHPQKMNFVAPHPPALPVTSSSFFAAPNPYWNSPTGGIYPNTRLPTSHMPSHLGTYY
# Procedure, shortened: as §1
# ELF1 = ELF1 (Homo sapiens, UniProt P32519 1-619)
# Procedure, shortened: as §1
# EHF = biological target: T5, EHF (Homo sapiens, UniProt Q9NZC4 1-300)
# T5 sequence: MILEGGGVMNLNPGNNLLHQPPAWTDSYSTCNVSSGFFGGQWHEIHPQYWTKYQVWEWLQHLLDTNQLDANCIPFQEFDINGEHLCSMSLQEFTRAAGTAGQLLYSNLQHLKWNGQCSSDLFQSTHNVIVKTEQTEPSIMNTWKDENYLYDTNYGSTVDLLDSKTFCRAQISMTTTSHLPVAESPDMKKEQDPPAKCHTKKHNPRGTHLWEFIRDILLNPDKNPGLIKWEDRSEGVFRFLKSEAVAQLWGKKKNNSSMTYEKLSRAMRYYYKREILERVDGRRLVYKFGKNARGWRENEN
# Procedure, shortened: as §1
# SPI1 = SPI1 (Homo sapiens, UniProt P17947 1-270)
# Procedure, shortened: as §1
# SPIB = SPIB (Homo sapiens, UniProt Q01892 1-262)
# Procedure, shortened: as §1
# ELK3 = biological target: T6, ELK3 (Homo sapiens, UniProt P41970 1-407)
# T6 sequence: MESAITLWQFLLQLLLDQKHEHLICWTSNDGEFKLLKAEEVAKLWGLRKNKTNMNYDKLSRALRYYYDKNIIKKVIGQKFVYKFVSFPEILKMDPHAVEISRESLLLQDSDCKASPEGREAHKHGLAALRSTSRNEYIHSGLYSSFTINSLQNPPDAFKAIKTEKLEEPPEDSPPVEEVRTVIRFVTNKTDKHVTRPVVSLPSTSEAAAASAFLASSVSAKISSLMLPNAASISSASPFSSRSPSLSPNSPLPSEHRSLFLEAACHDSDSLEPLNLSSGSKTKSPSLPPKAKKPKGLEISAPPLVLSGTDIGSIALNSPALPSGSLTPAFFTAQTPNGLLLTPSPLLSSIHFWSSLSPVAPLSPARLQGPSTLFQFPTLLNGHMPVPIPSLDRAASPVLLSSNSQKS
# Procedure, shortened: as §1
# Sequence of SPIB (Q01892 whole entry): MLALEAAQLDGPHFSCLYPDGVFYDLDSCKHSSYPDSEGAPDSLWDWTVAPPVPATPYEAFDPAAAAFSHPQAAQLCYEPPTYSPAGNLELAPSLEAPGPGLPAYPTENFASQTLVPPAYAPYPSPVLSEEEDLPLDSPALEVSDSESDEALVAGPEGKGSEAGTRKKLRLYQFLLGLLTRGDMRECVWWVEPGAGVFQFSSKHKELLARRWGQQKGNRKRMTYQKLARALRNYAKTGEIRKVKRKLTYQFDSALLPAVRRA
# Sequence of ELF1 (P32519 whole entry): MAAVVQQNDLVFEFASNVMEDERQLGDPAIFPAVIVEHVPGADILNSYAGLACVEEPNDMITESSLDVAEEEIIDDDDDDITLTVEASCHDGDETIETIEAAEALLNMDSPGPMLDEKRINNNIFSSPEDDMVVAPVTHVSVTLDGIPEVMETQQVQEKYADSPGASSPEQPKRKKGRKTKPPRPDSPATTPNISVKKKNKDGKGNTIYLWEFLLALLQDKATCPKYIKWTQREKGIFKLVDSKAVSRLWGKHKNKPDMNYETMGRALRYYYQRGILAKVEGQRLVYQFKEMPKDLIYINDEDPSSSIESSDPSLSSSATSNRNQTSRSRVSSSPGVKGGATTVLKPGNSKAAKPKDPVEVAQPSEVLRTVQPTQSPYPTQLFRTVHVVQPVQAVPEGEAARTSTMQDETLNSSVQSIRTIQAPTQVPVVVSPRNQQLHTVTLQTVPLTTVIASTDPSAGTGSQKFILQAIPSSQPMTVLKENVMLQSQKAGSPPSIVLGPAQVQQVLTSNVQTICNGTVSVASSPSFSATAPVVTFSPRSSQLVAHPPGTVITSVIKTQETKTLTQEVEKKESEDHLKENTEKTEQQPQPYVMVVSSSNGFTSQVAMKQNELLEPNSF
Sequence,binding signal (FLI1),binding signal (ELK1),binding signal (GABPA),binding signal (ERG),binding signal (ELF1),binding signal (EHF),binding signal (SPI1),binding signal (SPIB),binding signal (ELK3)
CACCAA,"1.02 fold enrichment (6-mer frequency, TF over GST control)","1.16 fold enrichment (6-mer frequency, TF over GST control)","1.03 fold enrichment (6-mer frequency, TF over GST control)","1.07 fold enrichment (6-mer frequency, TF over GST control)","1.12 fold enrichment (6-mer frequency, TF over GST control)","1.06 fold enrichment (6-mer frequency, TF over GST control)","1.07 fold enrichment (6-mer frequency, TF over GST control)","1.04 fold enrichment (6-mer frequency, TF over GST control)","1.15 fold enrichment (6-mer frequency, TF over GST control)"
CCTTTG,"1.32 fold enrichment (6-mer frequency, TF over GST control)","1.3 fold enrichment (6-mer frequency, TF over GST control)","1.4 fold enrichment (6-mer frequency, TF over GST control)","1.37 fold enrichment (6-mer frequency, TF over GST control)","1.38 fold enrichment (6-mer frequency, TF over GST control)","1.42 fold enrichment (6-mer frequency, TF over GST control)","1.47 fold enrichment (6-mer frequency, TF over GST control)","1.28 fold enrichment (6-mer frequency, TF over GST control)","1.18 fold enrichment (6-mer frequency, TF over GST control)"
CGCTTA,"1.32 fold enrichment (6-mer frequency, TF over GST control)","1.26 fold enrichment (6-mer frequency, TF over GST control)","1.17 fold enrichment (6-mer frequency, TF over GST control)","1.15 fold enrichment (6-mer frequency, TF over GST control)","1.32 fold enrichment (6-mer frequency, TF over GST control)","1.18 fold enrichment (6-mer frequency, TF over GST control)","1.24 fold enrichment (6-mer frequency, TF over GST control)","1.41 fold enrichment (6-mer frequency, TF over GST control)","1.15 fold enrichment (6-mer frequency, TF over GST control)"
TTACCG,"1.16 fold enrichment (6-mer frequency, TF over GST control)","1.16 fold enrichment (6-mer frequency, TF over GST control)","1.12 fold enrichment (6-mer frequency, TF over GST control)","1.2 fold enrichment (6-mer frequency, TF over GST control)","1.11 fold enrichment (6-mer frequency, TF over GST control)","1.24 fold enrichment (6-mer frequency, TF over GST control)","1.17 fold enrichment (6-mer frequency, TF over GST control)","1.15 fold enrichment (6-mer frequency, TF over GST control)","1.18 fold enrichment (6-mer frequency, TF over GST control)"
GATGAA,"1.23 fold enrichment (6-mer frequency, TF over GST control)","1.26 fold enrichment (6-mer frequency, TF over GST control)","1.2 fold enrichment (6-mer frequency, TF over GST control)","1.17 fold enrichment (6-mer frequency, TF over GST control)","1.18 fold enrichment (6-mer frequency, TF over GST control)","1.15 fold enrichment (6-mer frequency, TF over GST control)","1.1 fold enrichment (6-mer frequency, TF over GST control)","1.24 fold enrichment (6-mer frequency, TF over GST control)","1.11 fold enrichment (6-mer frequency, TF over GST control)"
TCCGGG,"1.54 fold enrichment (6-mer frequency, TF over GST control)","1.55 fold enrichment (6-mer frequency, TF over GST control)","1.35 fold enrichment (6-mer frequency, TF over GST control)","1.56 fold enrichment (6-mer frequency, TF over GST control)","1.48 fold enrichment (6-mer frequency, TF over GST control)","1.48 fold enrichment (6-mer frequency, TF over GST control)","1.4 fold enrichment (6-mer frequency, TF over GST control)","1.65 fold enrichment (6-mer frequency, TF over GST control)","1.46 fold enrichment (6-mer frequency, TF over GST control)"
